According to the supplement of paper PMC12297408:
Counter-ions that a name gives are not always drawn.

What follows are compounds tested on Plasmodium falciparum NF54/iGP1_RE9H ulg8 stage V gametocytes (assay: gametocyte viability (luciferase signal relative to DMSO control) (% of DMSO control); higher = less gametocytocidal activity, active = 50 or less). Settings: concentration: 1 µM; exposure time: 72 h.
Protocol: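 Synchronous P. falciparum NF54/iGP1_RE9H ulg8 mature stage V gametocytes (day 12) were exposed to Cayman Epigenetics Screening Library compounds at 10 µM or 1 µM for 72 h at 37 °C. Viability was read as RE9H luciferase bioluminescence, normalised to DMSO plate controls (100%); 50 µM methylene blue was the positive control.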

| Compound | gametocyte viability |
| --- | --- |
| COc1ccc(CCc2nc3cc(-c4c(C)noc4C)ccc3n2C[C@H](C)N2CCOCC2)cc1Cl | 78.4 (inactive) |
| COC(=O)c1ccc(N2CCN(C)CC2)c(NC(=O)c2cccc(OC)c2)c1 | 85.8 (inactive) |
| Clc1cc2c(NC3CCCC3)nnc(-c3ccncc3)c2cc1Cl | 83.9 (inactive) |
| COc1cc2nc(N3CCCC3)nc(NCCCCCN3CCCC3)c2cc1OC | 92.2 (inactive) |
| O=C(O)c1ccnc(C(=O)O)c1 [2,4-Pyridinedicarboxylic Acid (hydrate)] | 90.8 (inactive) |
| COc1cccc2c1c(O)c(C(=O)N(C)c1ccc(C(F)(F)F)cc1)c(=O)n2C [Tasquinimod] | 83.1 (inactive) |
| CC(C)N(CCCNC(=O)Nc1ccc(C(C)(C)C)cc1)C[C@H]1O[C@@H](n2cc(Br)c3c(N)ncnc32)[C@H](O)[C@@H]1O | 88 (inactive) |
| O=C(CCl)Nc1ccc(S(=O)(=O)c2ccc(NC(=O)CCl)cc2)cc1 | 78.5 (inactive) |
| CC[C@@H]1C(=O)N(C)c2cnc(Nc3ccc(C(=O)NC4CCN(C)CC4)cc3OC)nc2N1C1CCCC1 | 78.1 (inactive) |
| O=C1/C(=C/c2ccc(O)c(Br)c2)CCC/C1=C\c1ccc(O)c(Br)c1 [HAT Inhibitor II] | 89.2 (inactive) |
| O=C(O)C(Cc1c[nH]c2ccccc12)N1C(=O)c2ccccc2C1=O (stereo not given) | 86.9 (inactive) |
| CC1CC/C(=N\Nc2nc(-c3ccc(Cl)cc3)cs2)C1 (stereo not given) [CPTH6 (hydrobromide)] | 86.6 (inactive) |
| O=C(c1cncc(Br)c1)N1CCC(N2CCCC2)CC1 | 86.5 (inactive) |
| CC1(C)C(=O)NC2=C1C(=O)C(=O)c1ccccc12 | 88.9 (inactive) |
| CC(C)C(=O)SCCCCCCC(=O)Nc1nc(-c2ccccc2)cs1 | 82.8 (inactive) |
| Cc1cc(C)c(CNC(=O)c2cc(-c3ccc(N4CCN(C)CC4)nc3)cc3c2c(C)cn3C(C)C)c(=O)[nH]1 | 78.5 (inactive) |
| CC(NC(=O)c1ccccc1/N=C/c1c(O)ccc2ccccc12)c1ccccc1 (stereo not given) [Sirtinol] | 102 (inactive) |
| COc1ccccc1C(=O)Nc1cc2c(cc1N1CCCC1)n(C)c(=O)n2C | 79.5 (inactive) |
| O=C(/C=C/c1cccc(C(=O)NO)c1)NO | 89.2 (inactive) |
| Cn1cc(CNCC2CCN(c3ncc(C(=O)NO)cn3)CC2)c2ccccc21 | 62 (inactive) |

Same assay, conditions: concentration: 10 µM; exposure time: 72 h

| Compound | gametocyte viability |
| --- | --- |
| COc1ccc(CCc2nc3cc(-c4c(C)noc4C)ccc3n2C[C@H](C)N2CCOCC2)cc1Cl | 68.6 (inactive) |
| COC(=O)c1ccc(N2CCN(C)CC2)c(NC(=O)c2cccc(OC)c2)c1 | 82.1 (inactive) |
| Clc1cc2c(NC3CCCC3)nnc(-c3ccncc3)c2cc1Cl | 71.7 (inactive) |
| COc1cc2nc(N3CCCC3)nc(NCCCCCN3CCCC3)c2cc1OC | 18.9 (active) |
| O=C(O)c1ccnc(C(=O)O)c1 [2,4-Pyridinedicarboxylic Acid (hydrate)] | 90.6 (inactive) |
| COc1cccc2c1c(O)c(C(=O)N(C)c1ccc(C(F)(F)F)cc1)c(=O)n2C [Tasquinimod] | 82.9 (inactive) |
| CC(C)N(CCCNC(=O)Nc1ccc(C(C)(C)C)cc1)C[C@H]1O[C@@H](n2cc(Br)c3c(N)ncnc32)[C@H](O)[C@@H]1O | 49.3 (active) |
| O=C(CCl)Nc1ccc(S(=O)(=O)c2ccc(NC(=O)CCl)cc2)cc1 | 45 (active) |
| CC[C@@H]1C(=O)N(C)c2cnc(Nc3ccc(C(=O)NC4CCN(C)CC4)cc3OC)nc2N1C1CCCC1 | 16.6 (active) |
| O=C1/C(=C/c2ccc(O)c(Br)c2)CCC/C1=C\c1ccc(O)c(Br)c1 [HAT Inhibitor II] | 83.2 (inactive) |
| O=C(O)C(Cc1c[nH]c2ccccc12)N1C(=O)c2ccccc2C1=O (stereo not given) | 84.3 (inactive) |
| CC1CC/C(=N\Nc2nc(-c3ccc(Cl)cc3)cs2)C1 (stereo not given) [CPTH6 (hydrobromide)] | 82.2 (inactive) |
| O=C(c1cncc(Br)c1)N1CCC(N2CCCC2)CC1 | 91.4 (inactive) |
| CC1(C)C(=O)NC2=C1C(=O)C(=O)c1ccccc12 | 85.2 (inactive) |
| CC(C)C(=O)SCCCCCCC(=O)Nc1nc(-c2ccccc2)cs1 | 79.7 (inactive) |
| Cc1cc(C)c(CNC(=O)c2cc(-c3ccc(N4CCN(C)CC4)nc3)cc3c2c(C)cn3C(C)C)c(=O)[nH]1 | 62.9 (inactive) |
| CC(NC(=O)c1ccccc1/N=C/c1c(O)ccc2ccccc12)c1ccccc1 (stereo not given) [Sirtinol] | 95 (inactive) |
| COc1ccccc1C(=O)Nc1cc2c(cc1N1CCCC1)n(C)c(=O)n2C | 65.1 (inactive) |
| O=C(/C=C/c1cccc(C(=O)NO)c1)NO | 75.4 (inactive) |
| Cn1cc(CNCC2CCN(c3ncc(C(=O)NO)cn3)CC2)c2ccccc21 | 66.3 (inactive) |
